Percent Effect data for eleven molecules are collected here from ChEMBL document CHEMBL3988442, “University of Dundee, Small-Polar-MMV Screening Library” (2021).

Holding throughout (set-up): scale not given: direction of the effect not stated beside the values
For assay [1], the target named is Protein translocase subunit SecA (Escherichia coli (strain K12)) (UniProt P10408). Put plainly: Assay to Identify E. coli SecA ATPase Inhibitors. The format is functional. The conditions noted are these: 30 µM.
Chain of Protein translocase subunit SecA (Escherichia coli (strain K12)) (P10408 whole entry): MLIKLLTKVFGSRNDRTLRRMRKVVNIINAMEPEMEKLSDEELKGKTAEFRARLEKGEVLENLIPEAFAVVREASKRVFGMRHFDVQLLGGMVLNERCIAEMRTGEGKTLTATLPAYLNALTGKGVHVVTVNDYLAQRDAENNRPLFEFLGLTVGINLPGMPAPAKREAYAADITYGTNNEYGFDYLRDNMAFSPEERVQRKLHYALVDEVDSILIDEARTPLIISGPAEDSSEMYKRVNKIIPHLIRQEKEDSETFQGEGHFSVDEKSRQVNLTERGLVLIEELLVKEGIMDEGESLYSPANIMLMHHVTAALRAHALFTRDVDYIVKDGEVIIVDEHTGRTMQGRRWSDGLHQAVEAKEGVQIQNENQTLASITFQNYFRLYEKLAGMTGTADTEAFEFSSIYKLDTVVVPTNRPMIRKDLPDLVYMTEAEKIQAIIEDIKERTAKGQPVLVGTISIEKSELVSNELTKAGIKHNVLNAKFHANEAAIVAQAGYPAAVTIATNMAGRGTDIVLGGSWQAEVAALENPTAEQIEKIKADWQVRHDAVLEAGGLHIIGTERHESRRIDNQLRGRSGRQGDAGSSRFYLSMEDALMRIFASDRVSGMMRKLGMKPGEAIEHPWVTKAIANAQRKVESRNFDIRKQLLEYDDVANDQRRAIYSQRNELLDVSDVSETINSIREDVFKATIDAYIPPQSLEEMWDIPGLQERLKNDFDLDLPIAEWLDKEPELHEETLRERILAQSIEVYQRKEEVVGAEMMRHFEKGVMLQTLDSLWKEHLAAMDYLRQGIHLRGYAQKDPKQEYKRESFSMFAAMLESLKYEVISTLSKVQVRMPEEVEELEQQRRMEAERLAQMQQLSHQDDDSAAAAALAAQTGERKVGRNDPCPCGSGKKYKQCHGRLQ
The target in assay [2] is T1, Ubiquitin-activating enzyme e1, putative (Leishmania donovani (strain BPK282A1)) (UniProt E9BSI1).
T1 sequence (whole entry): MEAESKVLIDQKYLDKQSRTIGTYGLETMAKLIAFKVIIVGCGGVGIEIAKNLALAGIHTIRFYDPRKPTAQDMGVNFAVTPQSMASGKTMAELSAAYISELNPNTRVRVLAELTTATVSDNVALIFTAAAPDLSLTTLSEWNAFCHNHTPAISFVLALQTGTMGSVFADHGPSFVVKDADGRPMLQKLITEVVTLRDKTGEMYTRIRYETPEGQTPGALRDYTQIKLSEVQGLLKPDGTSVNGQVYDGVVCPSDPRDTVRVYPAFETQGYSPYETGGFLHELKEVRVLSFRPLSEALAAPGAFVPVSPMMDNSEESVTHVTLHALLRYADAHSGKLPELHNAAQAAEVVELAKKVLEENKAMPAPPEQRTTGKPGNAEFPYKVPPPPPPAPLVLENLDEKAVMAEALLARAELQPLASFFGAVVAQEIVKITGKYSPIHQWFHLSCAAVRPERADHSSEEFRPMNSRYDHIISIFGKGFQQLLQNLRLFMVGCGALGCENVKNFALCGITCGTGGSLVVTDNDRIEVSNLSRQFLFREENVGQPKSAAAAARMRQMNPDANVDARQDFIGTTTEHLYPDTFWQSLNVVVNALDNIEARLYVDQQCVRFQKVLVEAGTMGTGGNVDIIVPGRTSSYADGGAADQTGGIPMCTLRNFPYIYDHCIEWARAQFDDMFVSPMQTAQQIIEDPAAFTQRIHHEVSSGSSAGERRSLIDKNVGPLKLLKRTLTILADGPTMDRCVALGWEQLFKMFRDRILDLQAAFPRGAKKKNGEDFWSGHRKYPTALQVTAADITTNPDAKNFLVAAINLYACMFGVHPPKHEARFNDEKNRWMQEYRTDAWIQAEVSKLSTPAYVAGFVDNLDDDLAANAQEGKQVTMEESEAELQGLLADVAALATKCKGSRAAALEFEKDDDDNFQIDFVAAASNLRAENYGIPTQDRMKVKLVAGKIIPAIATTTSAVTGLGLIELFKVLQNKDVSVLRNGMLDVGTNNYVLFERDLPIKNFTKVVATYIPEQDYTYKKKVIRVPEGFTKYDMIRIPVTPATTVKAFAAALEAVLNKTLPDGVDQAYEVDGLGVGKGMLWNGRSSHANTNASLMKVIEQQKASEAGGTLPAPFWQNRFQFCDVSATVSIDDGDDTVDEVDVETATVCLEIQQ
The assay is described as follows: Leishmania donovani Ubiquitin Activating Enzyme (LdE1). It counts as functional. Conditions: 30 µM.

Assay [3] deals with AMP-activated protein kinase, AMPK (Homo sapiens) (UniProt P54646+O43741+P54619+Q9UGJ0+Q9Y478+Q13131+Q9UGI9). The assay is described as follows: AMP-dependent Kinase enzyme assay. An in vitro enzyme assay that detects ADP turnover that is directly proportional to AMPK activity. This uses naive AMPK that is activated during the assay with MK-8722. It counts as functional. Conditions: 30 µM.

The target in assay [4] is Sialic acid-binding Ig-like lectin 9 (Homo sapiens) (UniProt Q9Y336). The assay is described as follows: Hs-Siglec9 ALPHAscreen SOP 20170721. Conditions: 10 µM. (In Alpha technology, singlet oxygen from a donor bead excites a nearby acceptor bead.)
Chain of Sialic acid-binding Ig-like lectin 9 (Homo sapiens) (Q9Y336 whole entry): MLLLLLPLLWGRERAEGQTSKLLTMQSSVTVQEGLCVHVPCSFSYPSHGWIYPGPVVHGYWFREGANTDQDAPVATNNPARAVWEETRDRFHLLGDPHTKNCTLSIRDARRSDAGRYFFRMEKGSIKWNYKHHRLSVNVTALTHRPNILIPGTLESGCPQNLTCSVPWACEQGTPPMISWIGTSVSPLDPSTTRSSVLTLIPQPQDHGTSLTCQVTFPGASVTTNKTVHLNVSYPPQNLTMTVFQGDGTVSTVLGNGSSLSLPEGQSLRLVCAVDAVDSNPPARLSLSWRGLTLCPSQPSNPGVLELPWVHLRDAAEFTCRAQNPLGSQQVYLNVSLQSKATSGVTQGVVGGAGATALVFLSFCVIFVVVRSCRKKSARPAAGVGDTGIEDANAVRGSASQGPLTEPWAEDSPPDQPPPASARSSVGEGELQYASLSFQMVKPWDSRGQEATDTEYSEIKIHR
The next assay relates to Trypanosoma cruzi. The assay is described as follows: Trypanosoma cruzi phosphomannomutase and mannose-1-phosphate guanylyltransferase assay. It counts as functional. Conditions: 10 µM.
For assay [5], the target named is T2, Arginase-2, mitochondrial (Homo sapiens) (UniProt P78540).
T2 sequence (whole entry): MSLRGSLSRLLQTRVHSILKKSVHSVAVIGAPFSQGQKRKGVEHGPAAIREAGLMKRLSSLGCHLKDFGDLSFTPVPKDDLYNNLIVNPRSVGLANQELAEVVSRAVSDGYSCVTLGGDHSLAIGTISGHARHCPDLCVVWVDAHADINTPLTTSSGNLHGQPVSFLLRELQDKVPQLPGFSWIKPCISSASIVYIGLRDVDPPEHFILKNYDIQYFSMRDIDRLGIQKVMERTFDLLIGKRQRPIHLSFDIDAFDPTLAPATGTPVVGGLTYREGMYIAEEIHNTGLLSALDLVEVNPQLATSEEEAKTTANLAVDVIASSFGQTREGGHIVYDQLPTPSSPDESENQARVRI
Put plainly: in vitro enzyme assay to detect the production of urea directly proportional to the activity of Arginase II. Note: in the data most compounds retested in dose-response had high values. It counts as functional. Conditions: 33.3 µM.

The target in assay [6] is T3, Proteasome subunit beta (Trypanosoma cruzi) (UniProt O96673).
T3 sequence (whole entry): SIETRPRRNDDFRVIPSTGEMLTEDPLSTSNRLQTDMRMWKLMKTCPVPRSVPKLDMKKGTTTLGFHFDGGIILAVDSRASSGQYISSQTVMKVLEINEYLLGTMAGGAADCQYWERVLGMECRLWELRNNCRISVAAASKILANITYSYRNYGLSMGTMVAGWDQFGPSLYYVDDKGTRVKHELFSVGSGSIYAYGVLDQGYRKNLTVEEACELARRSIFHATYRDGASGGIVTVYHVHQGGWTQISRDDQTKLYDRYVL
The assay is described as follows: Trypanosoma cruzi proteasome chymotrypsin-like activity (TcProtChymo) assay. Note: in the data most compounds retested in dose-response had high values. The format is functional. Conditions: 9.37 µM.

The species named for a further assay is Homo sapiens. Put plainly: To identify inhibition of the IFN signalling (Jak-Stat) pathway via expression of an eGFP reporter gene under the control of an IFN-stimulated response element (ISRE) containing MxA promoter. The format is functional. Conditions: 30 µM. In general terms: In a reporter assay the amount or activity of a reporter protein is the signal.

Assay [7] addresses T4, Tyrosyl-tRNA synthetase, putative (Trypanosoma cruzi (strain CL Brener)) (UniProt Q4DSP6).
T4 sequence (whole entry): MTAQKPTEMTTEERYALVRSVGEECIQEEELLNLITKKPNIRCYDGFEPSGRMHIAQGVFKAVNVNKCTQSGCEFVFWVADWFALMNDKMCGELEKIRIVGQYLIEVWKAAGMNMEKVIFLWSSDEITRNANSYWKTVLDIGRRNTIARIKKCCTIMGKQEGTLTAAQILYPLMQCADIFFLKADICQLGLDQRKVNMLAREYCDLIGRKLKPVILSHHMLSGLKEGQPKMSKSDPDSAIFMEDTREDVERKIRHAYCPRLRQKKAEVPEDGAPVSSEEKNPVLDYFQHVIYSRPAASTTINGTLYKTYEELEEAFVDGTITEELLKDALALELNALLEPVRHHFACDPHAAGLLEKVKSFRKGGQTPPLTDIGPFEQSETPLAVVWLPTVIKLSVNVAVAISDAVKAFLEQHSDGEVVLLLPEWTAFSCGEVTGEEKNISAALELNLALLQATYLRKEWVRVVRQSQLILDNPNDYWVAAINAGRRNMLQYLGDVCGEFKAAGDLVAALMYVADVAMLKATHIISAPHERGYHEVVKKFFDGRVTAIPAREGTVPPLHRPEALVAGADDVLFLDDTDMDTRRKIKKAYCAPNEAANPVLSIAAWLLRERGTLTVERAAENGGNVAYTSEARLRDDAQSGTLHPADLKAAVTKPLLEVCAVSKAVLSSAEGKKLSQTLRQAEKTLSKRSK
The assay is described as follows: Trypanosoma cruzi tyrosyl tRNA synthetase (TcYRS) _High Tyrosine SOP. Note: in the data most compounds retested in dose-response had high values. It counts as functional. The conditions noted are these: 30 µM.

Assay [8] concerns the target T4, Tyrosyl-tRNA synthetase, putative (Trypanosoma cruzi (strain CL Brener)). The assay is described as follows: Trypanosoma cruzi tyrosyl tRNA synthetase (TcYRS) SOP. It counts as functional. The conditions noted are these: 30 µM.
The target of assay [9] is Chromo domain-containing protein 1 (Saccharomyces cerevisiae (strain ATCC 204508 / S288c) (Baker's yeast)) (UniProt P32657). The assay is described as follows: ScCHD-1 Enzyme Inhibition Assay. Note: in the data most compounds retested in dose-response had high values. The format is functional. Conditions: 30 µM.
Chain of Chromo domain-containing protein 1 (Saccharomyces cerevisiae (strain ATCC 204508 / S288c) (Baker's yeast)) (P32657 whole entry, the tested form may be a part): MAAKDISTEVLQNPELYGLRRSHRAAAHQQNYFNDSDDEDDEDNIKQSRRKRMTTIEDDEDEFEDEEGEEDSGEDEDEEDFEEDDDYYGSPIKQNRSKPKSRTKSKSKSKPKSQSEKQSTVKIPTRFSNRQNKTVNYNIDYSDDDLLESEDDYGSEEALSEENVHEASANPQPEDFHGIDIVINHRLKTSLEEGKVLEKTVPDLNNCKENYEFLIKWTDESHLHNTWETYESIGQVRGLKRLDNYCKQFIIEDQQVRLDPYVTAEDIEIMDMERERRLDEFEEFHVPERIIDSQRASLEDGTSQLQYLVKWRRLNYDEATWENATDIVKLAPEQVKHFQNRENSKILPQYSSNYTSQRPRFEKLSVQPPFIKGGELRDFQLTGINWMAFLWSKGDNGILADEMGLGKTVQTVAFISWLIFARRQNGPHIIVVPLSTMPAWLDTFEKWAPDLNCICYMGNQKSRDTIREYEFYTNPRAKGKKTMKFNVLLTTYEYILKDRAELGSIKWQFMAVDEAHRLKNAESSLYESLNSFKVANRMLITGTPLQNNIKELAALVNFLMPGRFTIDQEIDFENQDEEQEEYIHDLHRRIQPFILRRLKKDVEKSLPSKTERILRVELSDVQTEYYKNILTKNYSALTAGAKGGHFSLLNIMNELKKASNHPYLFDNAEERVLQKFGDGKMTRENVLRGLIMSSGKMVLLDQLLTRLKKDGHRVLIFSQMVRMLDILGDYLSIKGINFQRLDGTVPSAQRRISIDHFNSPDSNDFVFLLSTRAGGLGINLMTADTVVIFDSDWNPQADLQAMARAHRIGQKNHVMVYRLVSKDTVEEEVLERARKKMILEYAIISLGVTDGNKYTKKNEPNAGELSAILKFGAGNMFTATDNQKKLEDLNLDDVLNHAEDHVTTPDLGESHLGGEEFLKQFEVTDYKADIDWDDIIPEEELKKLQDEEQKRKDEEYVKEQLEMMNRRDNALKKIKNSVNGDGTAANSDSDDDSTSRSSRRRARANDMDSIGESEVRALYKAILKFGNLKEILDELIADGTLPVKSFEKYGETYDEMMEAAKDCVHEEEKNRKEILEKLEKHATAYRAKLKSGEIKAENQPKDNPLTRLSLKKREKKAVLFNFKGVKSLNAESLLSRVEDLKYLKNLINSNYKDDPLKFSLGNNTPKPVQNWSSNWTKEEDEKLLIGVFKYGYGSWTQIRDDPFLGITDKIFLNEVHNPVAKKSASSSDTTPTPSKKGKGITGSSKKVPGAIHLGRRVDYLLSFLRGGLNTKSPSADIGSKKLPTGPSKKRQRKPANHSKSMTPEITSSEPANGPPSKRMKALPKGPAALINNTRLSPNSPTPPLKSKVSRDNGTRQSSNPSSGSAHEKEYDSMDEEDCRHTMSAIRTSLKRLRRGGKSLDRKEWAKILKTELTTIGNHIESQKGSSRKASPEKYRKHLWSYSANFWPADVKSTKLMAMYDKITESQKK

For some of these results: Potency and affinity values are given separately.

Regarding `Cn1c(NCC(O)c2ccc(F)cc2F)c(C#N)c(=O)n(C)c1=O` (stereo unspecified), the Percent Effect in [1] is -4.86%; in [2], 17.7%; in assay [3], -12.9%; in assay [4] it was -5.84%; in the assay on Trypanosoma cruzi, 1.6%; in [5] it was 6.46%. Moreover, the Percent Effect was 4.01% in [6]; -3.56% in the assay filed under Homo sapiens; 5.42% in assay [7]; 13.9% in assay [8]; -7.19% in assay [9].
`O=C(CC1CC1)N1CCC2(CC1)CN(c1ncccn1)CCO2`: the Percent Effect in assay [1] is -2.48%; in assay [2], 2.67%; in assay [3], 5.17%; in assay [4] it was 6.83%; in the assay on Trypanosoma cruzi, -6.89%; in assay [5], -5.83%. Also, the Percent Effect in [6] is 5.9%; in the assay filed under Homo sapiens, 9.78%; in [7], -5.32%; in [8], -1.28%; in [9], -7.95%.
`CNC(=O)[C@H]1C[C@H]2OCC[C@H]2N(Cc2ccc(C)o2)C1`: the Percent Effect is -0.274% in [1]; 7.79% in assay [2]; 4.6% in [3]; 0.238% in assay [4]; -6.02% in the assay with Trypanosoma cruzi; -4.52% in assay [5]. Besides, the Percent Effect was 9.57% in assay [6]; 7.69% in the assay filed under Homo sapiens; 1.06% in assay [7]; 8.97% in assay [8]; -6.31% in assay [9].
Turning to `Cc1ccc(N2CCCC(NCc3cscn3)C2)nn1` (stereo unspecified), the Percent Effect in assay [1] was -1.67%; in [2], 13.5%; in assay [3], -43.1%; in [4] it was -1.8%; with Trypanosoma cruzi it was -1.04%; in assay [5], 18.4%. Also, the Percent Effect in assay [6] was 11.3%; in the assay listed under Homo sapiens it was 3.87%; in [7] it was 12.3%; in assay [8], 23.5%; in assay [9] it was -5.79%.
As for `CS(=O)(=O)N1CCC2(CN(C(=O)c3cccnc3)C2)C1`, the Percent Effect in [1] was -2.76%; in assay [2], 5.48%; in assay [3] it was -1.91%; in assay [4], 3.06%; in the assay on Trypanosoma cruzi, -2.18%; in assay [5] it was -2.79%. The Percent Effect in assay [6] was 14.3%; in the assay listed under Homo sapiens, 23.4%; in [7], 4.17%; in assay [8], 6.17%; in assay [9], -1.65%.
`Cc1noc(C)c1CN1CC[C@H]2OCC[C@@H](C(=O)NCC3CC3)[C@@H]2C1`: the Percent Effect in [1] was -4.39%; in [2] it was 2.67%; in assay [3], 1.83%; in assay [4], 6.75%; in the assay on Trypanosoma cruzi, -1.54%; in assay [5] it was -25.3%. Also, the Percent Effect in [6] is 8.21%; in the assay listed under Homo sapiens, -17.4%; in assay [7] it was 0%; in assay [8] it was 12.5%; in [9] it was -5.06%.
For `Cc1ccc(Cl)cc1C(=O)N1CCC2(CC1)c1ccccc1[C@@H](N)[C@@H]2O`, the Percent Effect is -6.01% in assay [1]; 5.41% in assay [2]; -7.41% in assay [3]; 40.2% in assay [4]; 9.85% with Trypanosoma cruzi; -2.38% in assay [5]. Moreover, the Percent Effect amounted to 19% in assay [6]; 2.23% in the assay listed under Homo sapiens; 6.88% in assay [7]; 12.2% in [8]; 10.1% in assay [9].
As to `CC(C)c1nn(C)c(N(C)C)c1CNCC(O)c1ccccc1F` (stereo unspecified), the Percent Effect in [1] was -3.41%; in [2], 18.2%; in assay [3], -14.7%; in [4], 3.26%; in the assay on Trypanosoma cruzi it was 0.562%; in assay [5], -1.07%. Also, the Percent Effect in [6] is 4.39%; in the assay listed under Homo sapiens it was 10.4%; in [7], 6.8%; in [8], 7.32%; in [9], -8.47%.
For `COc1ccc(OC)c(NC(=O)NCC(O)c2ccc(F)c(F)c2)c1` (stereo unspecified), the Percent Effect in assay [1] was -0.0799%; in assay [2], 8.86%; in assay [3], 8.98%; in assay [4], -1.21%; in the assay on Trypanosoma cruzi, -5.44%; in assay [5], 3.23%. In addition, the Percent Effect in assay [6] is 15.6%; in the assay listed under Homo sapiens, 9.13%; in assay [7], -1.04%; in [8], 5.06%; in assay [9] it was -21.5%.
Regarding `O=C(c1cscn1)N1C[C@@H]2C[C@@H](c3nnc(C4CC4)o3)O[C@@H]2C1`, the Percent Effect in [1] was 1.55%; in assay [2], 7.79%; in assay [3], 2.51%; in [4], -3.79%; in the assay on Trypanosoma cruzi it was -10.2%; in assay [5], 22.6%. The Percent Effect is 10.4% in assay [6]; 7.19% in the assay listed under Homo sapiens; -1.06% in assay [7]; 6.41% in assay [8]; -7.72% in assay [9].
Take `Cc1nn(C)c(C)c1C1CCCN1Cc1nc(-c2ccco2)oc1C` (stereo unspecified): the Percent Effect in assay [1] is -4.35%; in [2], 18.9%; in assay [3], -4.34%; in assay [4], -6.83%; in the assay with Trypanosoma cruzi, -1.76%; in assay [5], 3.14%. The Percent Effect is 11.3% in assay [6]; 18.9% in the assay filed under Homo sapiens; 8.91% in assay [7]; 13.4% in assay [8]; -8.93% in [9].
